Pf growth 48h – P. falciparum growth inhibition at 48 hours (one generation). P. falciparum luciferase growth in erythrocytes, 48 h. Potency, µM (series often up to 28.7 µM), for the others: top-dose activity change, negative = inhibition, actives largely listed as inhibitors. 5.9% of 310,000 active. AID 504832; also: potency is read from the fitted curve at half-maximal effect
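Growth was read as firefly luciferase luminescence after a 48 h, 37 C, 5% CO2 exposure of compounds to reporter-bearing P. falciparum cultures (0.1% parasitemia, 2% hematocrit final) in Albumax-supplemented RPMI 1640.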
Pf growth 96h – P. falciparum growth inhibition at 96 hour, primary screen for plastid delayed-death inhibitors. P. falciparum luciferase reporter growth, 96 h. Potency, µM (series often up to 28.7 µM), for inactives: at the top dose activity change, negative = inhibition, actives largely listed as inhibitors. 6.9% of 320,000 active; also: potency is read from the fitted curve at half-maximal effect
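Readout is luminescence from an integrated firefly luciferase in P. falciparum. Red cells, 2% hematocrit and 0.05% parasitemia final, were cultured with compound through two parasite generations (96 hours) at 37 C, 5% CO2.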
HCMV antiviral – inhibitors of human cytomegalovirus. HFF cells, HCMV-luciferase reporter, 72 h; stronger effect = lower value. activity change, negative = inhibition, % at 57.5 µM. 4.5% of 410,000 active; in the data active = activity change below about -60%; inconclusive = no clear call, values can overlap the other calls; inactive = above about -39%
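Compounds were evaluated in HFFs infected with an HCMV luciferase reporter virus (MOI 1 PFU/cell). Luciferase in lysates collected 72 h post infection served as the replication measure.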
HCV inh – HCV inhibition. Potency, µM (top dose mostly 41.8 µM), for inactives: at the highest dose activity change, negative = inhibition, most hits filed as inhibitors. Huh7.5.1 HCVcc-Cre infection, luciferase reporter, 44 h. 3.4% of 340,000 active. AID 651820; also: potency is read from the fitted curve at half-maximal effect
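1,000 cells/well; 4 h culture; + compound; + HCVcc-Cre (~0.5 moi); 44 h; luciferase substrate, RT 15 min; read 15 sec.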
Numbers without * were called inactive; ? = inconclusive; . = no result given; [ ] = dose if it differs, or a comment. In the library only some 13% were active in any assay of this set; here they are far more common. Unless noted, calls follow the shape of the dose curve; as a rule, active = well fitted inhibition curve with a large enough effect; inconclusive = small, poorly fitted or top-dose-only effect, or another doubt; inactive = no such curve, though single readings can be large or run the other way. % is scaled to controls: 0 for no effect and ±100 for the full control effect.

SMILES | Pf growth 48h | Pf growth 96h | HCMV antiviral | HCV inh
Cc1ccc(-c2n[nH]c3c2C(c2ccc(C(C)(C)C)cc2)NC3=O)cc1 (stereo unspecified) | . | . | -10 | .
O=c1c2ccccc2cnn1-c1nc2ccccc2[nH]1 | -31% | -41% | -92* | 9%
CC(C)(C)OC(=O)N1CCC(c2c(C(=O)N3CCCCC3)cnn2-c2ccccc2Cl)CC1 | . | . | -3 | .
COc1ccccc1C(=O)NC(=S)Nc1ccc(Cc2ccncc2)cc1 | ? | 3% | -76* | ?
COc1cc(NC(=O)CNc2cccc(S(=O)(=O)N3CCOCC3)c2)cc(OC)c1 | ? | ? | -34 | ?
CN1CCc2c(n(CC(O)CNCc3ccccc3)c3ccccc23)C1=O (stereo unspecified) | -13% | 20% | -22 | ?
COc1ccc(CN(C)C(=O)c2cc(-c3ccccc3)nc3ccc(C)cc23)c(OC)c1OC | 8.3µM* | ? | . | 10µM*
CCOC(=O)N1CCC(NC(=O)CSCc2nc(-c3cccc(OC)c3)oc2C)CC1 | -22% | ? | -93* | ?
O=C(NCCc1ccc(Cl)cc1)c1cnc2sc(N3CCCCC3)nn2c1=O | . | . | 10 | .
O=C(COc1ccc(Br)cc1Br)Nc1ccc(S(=O)(=O)Nc2ncccn2)cc1 | . | . | -7 | .
CC1=CC(=O)NS(=O)(=O)O1 | -5% | -9% | . | .
Cc1ccccc1Nc1nnc(SCC(=O)c2c(N)n(C)c(=O)n(C)c2=O)s1 | 5.2µM* | ? | 2 | -9%
COc1ccc(C(=O)Nc2c(N)nc(SCC(=O)Nc3ccc(NC(C)=O)cc3)[nH]c2=O)cc1OC | -25% | 10µM* | -16 | 9%
CCCOP(=O)(c1ccc(N(C)C)cc1)C(O)c1c(Cl)cccc1Cl (stereo unspecified) | ? | 8.3µM* | -38 | 7%
CCCCSc1ncnc2c1c(-c1ccccc1)cn2-c1cccc(F)c1 | . | . | -4 | .
CCCCOc1ccc(C(=O)N/C(=C\c2ccc(Br)cc2)C(=O)NC2CCCCC2)cc1 | . | . | -4 | .
COc1ccc(-c2nnc(SCC(=O)NC(C)c3ccccc3)o2)cc1 (stereo unspecified) | 1% | 10µM* | -5 | -7%
COCCCn1c(SCc2cccc(Cl)c2)nc2c(sc3ccccc32)c1=O | . | . | 14 | .
COc1cc(NC(=O)CCS(=O)(=O)c2nc(-c3cccs3)cc(C(F)(F)F)n2)cc(OC)c1OC | ? | 0% | -98* | .
COc1cc(NS(=O)(=O)c2ccc(NC(=O)c3ccc(OC)c(Br)c3)cc2)nc(OC)n1 | . | . | 42 | .
CN(c1ccccc1)c1ncnc2c1ncn2C | . | . | 0 | 7%
CCCn1c(=N)n(CC(=O)O)c2ccccc21 | . | . | 9 | 26%
CN(Cc1ccccc1)C(=O)c1ccc(NC(=O)Cc2ccc(NC(=O)C3CCCN(S(=O)(=O)c4cccc([N+](=O)[O-])c4)C3)cc2)cc1 (stereo unspecified) | . | . | 4 | 13µM*
CC1Cc2ccccc2N1C(=O)c1ccc(N2CCCCC2)c([N+](=O)[O-])c1 (stereo unspecified) | -10% | 0% | -35 | -17%
COc1cccc(C2c3cc4c(cc3OC(NNC(N)=O)C2C)OCO4)c1O (stereo unspecified) | . | . | -73* | -4%
SMILES | Pf growth 48h | Pf growth 96h | HCMV antiviral | HCV inh
CN(Cc1cccnc1)Cc1c(C(=O)N2CCc3ccccc3C2)nc2ccc(Cl)cn12 | ? | -17% | -20 | -2%
Cc1cccc2nc(-c3ccco3)c(Nc3ccccc3)n12 | -10% | -27% | ? | ?
Cc1ccc(OC(=O)C2c3ccccc3Oc3ccccc32)cc1C | -12% | 5.2µM* | -28 | -2%
Clc1ccc(-c2cc(C3CCNCC3)[nH]n2)cc1 | ? | ? | -5 | ?
C/C(=N\NC(=O)c1cccc2ccccc12)c1cccnc1 | 26% | -3% | 2 | -7%
CCCCNC(=O)c1nn(-c2ccc(C)cc2)c(=O)c2c1c1ccccc1n2C | . | . | -1 | .
Cc1cccc(C)c1OCC(=O)Nc1ccc(NC(=O)c2ccco2)cc1 | ? | ? | -12 | -23%
O=C(CSc1n[nH]c(-c2ccccc2Cl)n1)N1CCN(c2ccc(F)cc2)CC1 | . | . | 2 | .
CCOC(=O)c1nn(-c2ccc(C)cc2)c(C)c1C(C)=O | -11% | -6% | 51 | -24%
O=c1cnn(-c2ccc(Cl)cc2Cl)c(-c2ccccc2)c1 | . | ? | 78 | ?
CCOC(=O)c1ccc(O)c(-n2cc3c(c2-c2ccccc2)c(=O)n(C)c(=O)n3C)c1 | . | . | 1 | .
CCOc1ccccc1C(=O)Nc1cc(-c2ccc(C)cc2)no1 | . | . | 71 | .
CCCCn1c(C2CC(=O)N(c3ccc(OCC)cc3)C2)nc2ccccc21 (stereo unspecified) | . | . | -10 | .
O=C1NC(=O)[C@]2(Cc3ccccc3N3CCN(c4ccccc4)CC32)C(=O)N1Cc1ccccc1 (stereo partly specified) | ? | 9.3µM* | 20 | 1%
CCCCOc1ncnc2c1[nH]c1ccccc12 | ? | 0% | -28 | 4.5µM*
CC(C)C[C@H]1CN([C@@H](Cc2ccc(O)cc2)CN2CCC[C@@H]2CN2C(=S)NC[C@@H]2Cc2ccccc2)C(=S)N1CC1CCCCCC1 | . | . | -34 | .
COc1cc2c(c(OC)c1OC)-c1ccc(NCc3ccccc3)c(=O)cc1C(NC(C)=O)CC2 (stereo unspecified) | . | . | -80* | .
Cc1ccc(NS(=O)(=O)c2cccc(C(=O)NCCCN3CCCC3=O)c2)cc1 | ? | ? | -101* | -2%[8.37 µM]
Cc1ccc(C2Nc3cc(C)c(C)cc3-n3c(-c4ccccc4)c4c(=O)n(C)c(=O)n(C)c4c32)o1 (stereo unspecified) | . | . | -1 | .
COc1cc(NC(=O)CSc2nc(-c3cccs3)cc(C(F)(F)F)n2)cc(OC)c1OC | . | . | 13 | .
O=C(Nc1ccc(Oc2ccccc2)cc1)c1csc([C@@H]2C[C@H](O)[C@@H](CO)O2)n1 | . | . | -91* | .
Cn1c(N)c(C(=O)COC(=O)c2ccc(F)cc2Cl)c(=O)n(C)c1=O | . | . | -18 | ?
Cc1cccc(NC(=O)c2cc(-c3cc(Cl)ccc3O)n[nH]2)c1 | 2.6µM* | 2.3µM* | . | -10%
COc1cc(CNCCN2CCOCC2)ccc1OCc1ccc(Cl)cc1Cl | 9.3µM* | 2.3µM* | -85* | ?
Cc1ccc(-n2nnnc2SCC(=O)Nc2ccc3c(c2)OCCO3)cc1C | 24% | ? | 43 | -13%
